PubChem BioAssay
Activity calls are given as the source filed them.

Assays:
Albumin (Bos taurus) = Albumin (Bos taurus) (UniProt P02769); assay: bovine serum albumin binders on microarray, profiling panel, artefact control for SMM control protein annotation, biochemical, small-molecule microarray, Alexa647 label, 635/667 nm fluorescence (AID 1118); conditions: BSA-A647 binding, fluorescence 635 nm, higher = more signal;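 also: score merges 667 nm emission intensity and signal-to-noise per printed compound spot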
[1] = small-molecule microarray binders of probe aXIP, primary screen, biochemical, NeuroSMM set, 635/667 nm fluorescence (AID 1119); conditions: higher = more signal, called active from +8 up or from −8 down;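 also: probe is the protein aXip251-270 applied at 1 µg/mL to compound-printed slides; binding of probe to printed compounds measured as 667 nm fluorescence plus signal to noise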
[2] = small-molecule binders of probe aNOTCH3, primary screen, biochemical, small-molecule microarray, 635/667 nm fluorescence (AID 1120); conditions: higher = more signal;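 also: probe is a biotin-tagged antibody raised against NOTCH3 rather than NOTCH3 protein; score merges spot fluorescence near 667 nm with spot signal to noise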
[3] = small-molecule binders of probe aNOTCH2, primary screen, biochemical, small-molecule microarray, 635/667 nm fluorescence (AID 1121); conditions: higher = more signal;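 also: score merges feature fluorescence read at 667 nm with its signal to noise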
[4] = molecular target: Carbonic anhydrase 2 (Homo sapiens) (UniProt P00918); assay: CAII small-molecule binders, profiling panel, biochemical, small-molecule microarray, Alexa647-labelled CAII (AID 1122); conditions: CAII-A647 binding fluorescence, higher = more signal
[5] = COS7 lysate on small-molecule microarray, probe aHis, 635 nm (AID 1123); conditions: COS7 cell lysate, fluorescence, higher = more signal;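 also: z-score combines 667nm fluorescence intensity with signal-to-noise per printed compound spot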
[6] = compound binding in COS7 lysate, probe aLAP1, primary screen, cell lysate, small-molecule microarray (AID 1124); conditions: probe aLAP1, fluorescence, higher = more signal;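 also: lysate comes from COS7 cells expressing LAP1 and is applied at 0.3 µg/mL; score merges spot fluorescence near 667 nm with signal-to-noise over triplicate slides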
Sam68 (KHDRBS1) = assay: Sam68 small-molecule binders, primary screen, biochemical, small-molecule microarray, 635 nm fluorescence (AID 1125); conditions: small-molecule microarray binding, higher = more signal;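 also: score merges 667 nm channel intensity with signal to noise over triplicate slides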
[7] = test system: Chordin-like protein 2 (CHRDL2); assay: CHRDL2 small-molecule binders, primary screen, biochemical, small-molecule microarray, 635 nm fluorescence (AID 1126); conditions: small-molecule microarray binding, fluorescence 635 nm; higher = more signal;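 also: printed compound slides probed with Chrdl2 protein at 4 µg/mL for 1 h at 4 C; score merges 667 nm emission intensity with signal to noise over three replicate slides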
[8] = molecular target: Concanavalin-A (Canavalia ensiformis) (UniProt P02866); assay: ConA small-molecule binders, primary screen, artefact control for SMM control protein annotation, biochemical, small-molecule microarray, Alexa647 label, 635 nm (AID 1127); conditions: ConA-A647 binding fluorescence, higher = more signal;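 also: z combines 667 nm emission intensity with signal-to-noise across three replicate slides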
[9] = anti-His antibody binders, primary screen, artefact control for SMM control protein annotation, biochemical, small-molecule microarray, 635 nm fluorescence (AID 1128); conditions: anti-His Alexa647 antibody binding, higher = more signal;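 also: score merges feature fluorescence with signal-to-noise for each printed compound spot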
[10] = test system: Human papillomavirus type 1a E7 protein (residues 1-88); assay: HPV1a E7 small-molecule binders, primary screen, biochemical, small-molecule microarray, residues 1-88, 635 nm (AID 1129); conditions: small-molecule microarray binding, fluorescence 635 nm; higher = more signal
[11] = molecular target: Focal adhesion kinase 1 (Homo sapiens) (UniProt Q05397); assay: small-molecule microarray binders of FAK, primary screen, biochemical, 635/667 nm fluorescence, BSA, DTT (AID 1130); conditions: PTK2 binding, 635 nm fluorescence, higher = more signal;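 also: composite of spot emission at 667 nm and signal to noise over triplicate slides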
[12] = test system: Fibrinogen (Alexa647-labelled); assay: fibrinogen binders on compound microarrays, profiling panel, artefact control for SMM control-protein annotation, biochemical, small-molecule microarray, 635/667 nm fluorescence (AID 1131); conditions: fibrinogen-A647 binding fluorescence, higher = more signal;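 also: z-score merges 667 nm fluorescence with per-spot signal-to-noise over triplicate slides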
[13] = molecular target: Follistatin (Homo sapiens) (UniProt P19883); assay: follistatin binders on small-molecule microarrays, primary screen, biochemical, small-molecule microarray, 635/667 nm fluorescence (AID 1132); conditions: FST binding, 635 nm fluorescence, higher = more signal
[14] = molecular target: Fibroblast growth factor 2 (Homo sapiens) (UniProt P09038); assay: FGF2 binders on small-molecule microarrays, primary screen, biochemical, small-molecule microarray, 635/667 nm fluorescence (AID 1133); conditions: small-molecule microarray binding, FGF2, fluorescence 635/667; higher = more signal
[15] = mitochondrial membrane potential change in A549 cells, profiling panel, cell-based, JC-1 fluorescence, basal, 24 h, 100 nL (AID 1138); conditions: higher = more signal;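 also: A549 lung adenocarcinoma cells under basal conditions with no added stimulus; test concentration not given here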
Lefty1 = Lefty1 binders on small-molecule microarrays, primary screen, biochemical, small-molecule microarray, 635/667 nm fluorescence (AID 1139); conditions: small-molecule microarray binding, fluorescence 635/667; higher = more signal
[16] = test system: wheat germ agglutinin (Triticum aestivum), Alexa647-labelled; assay: wheat germ agglutinin binders on compound microarrays, profiling panel, artefact control for SMM control-protein annotation, biochemical, small-molecule microarray, 635/667 nm fluorescence (AID 1140); conditions: WGA-A647 binding, 635 nm fluorescence, higher = more signal;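 also: score merges 667 nm feature emission with signal to noise over triplicate slides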
[17] = molecular target: Luciferin 4-monooxygenase (Photinus pyralis) (UniProt P08659); assay: firefly luciferase enzyme inhibitors, primary screen, biochemical, luminescence, purified enzyme, 2006 set (AID 1141); conditions: SteadyGlo luminescence, 30 min, higher = more signal, called active from +8 up or from −8 down;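 also: cell-free assay with purified firefly luciferase at 100 ng per well in PBS; test concentration not given here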
Sequence of Luciferin 4-monooxygenase (Photinus pyralis) (P08659 whole entry, looked up): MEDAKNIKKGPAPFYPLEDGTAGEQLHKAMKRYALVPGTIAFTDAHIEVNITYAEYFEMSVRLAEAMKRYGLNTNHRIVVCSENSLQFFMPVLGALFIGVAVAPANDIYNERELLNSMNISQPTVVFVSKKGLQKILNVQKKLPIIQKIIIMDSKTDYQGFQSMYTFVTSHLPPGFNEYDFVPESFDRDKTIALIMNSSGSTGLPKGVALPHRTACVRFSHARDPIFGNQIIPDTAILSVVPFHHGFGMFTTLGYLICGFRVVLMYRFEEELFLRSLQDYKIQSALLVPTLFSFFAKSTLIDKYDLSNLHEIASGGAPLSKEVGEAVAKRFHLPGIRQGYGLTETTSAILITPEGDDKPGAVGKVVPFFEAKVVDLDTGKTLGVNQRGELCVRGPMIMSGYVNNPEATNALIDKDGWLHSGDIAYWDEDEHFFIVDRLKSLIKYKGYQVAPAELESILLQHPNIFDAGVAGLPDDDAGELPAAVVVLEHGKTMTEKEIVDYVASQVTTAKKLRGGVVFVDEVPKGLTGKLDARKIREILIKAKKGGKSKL

Sequence of Focal adhesion kinase 1 (Homo sapiens) (Q05397 whole entry, looked up): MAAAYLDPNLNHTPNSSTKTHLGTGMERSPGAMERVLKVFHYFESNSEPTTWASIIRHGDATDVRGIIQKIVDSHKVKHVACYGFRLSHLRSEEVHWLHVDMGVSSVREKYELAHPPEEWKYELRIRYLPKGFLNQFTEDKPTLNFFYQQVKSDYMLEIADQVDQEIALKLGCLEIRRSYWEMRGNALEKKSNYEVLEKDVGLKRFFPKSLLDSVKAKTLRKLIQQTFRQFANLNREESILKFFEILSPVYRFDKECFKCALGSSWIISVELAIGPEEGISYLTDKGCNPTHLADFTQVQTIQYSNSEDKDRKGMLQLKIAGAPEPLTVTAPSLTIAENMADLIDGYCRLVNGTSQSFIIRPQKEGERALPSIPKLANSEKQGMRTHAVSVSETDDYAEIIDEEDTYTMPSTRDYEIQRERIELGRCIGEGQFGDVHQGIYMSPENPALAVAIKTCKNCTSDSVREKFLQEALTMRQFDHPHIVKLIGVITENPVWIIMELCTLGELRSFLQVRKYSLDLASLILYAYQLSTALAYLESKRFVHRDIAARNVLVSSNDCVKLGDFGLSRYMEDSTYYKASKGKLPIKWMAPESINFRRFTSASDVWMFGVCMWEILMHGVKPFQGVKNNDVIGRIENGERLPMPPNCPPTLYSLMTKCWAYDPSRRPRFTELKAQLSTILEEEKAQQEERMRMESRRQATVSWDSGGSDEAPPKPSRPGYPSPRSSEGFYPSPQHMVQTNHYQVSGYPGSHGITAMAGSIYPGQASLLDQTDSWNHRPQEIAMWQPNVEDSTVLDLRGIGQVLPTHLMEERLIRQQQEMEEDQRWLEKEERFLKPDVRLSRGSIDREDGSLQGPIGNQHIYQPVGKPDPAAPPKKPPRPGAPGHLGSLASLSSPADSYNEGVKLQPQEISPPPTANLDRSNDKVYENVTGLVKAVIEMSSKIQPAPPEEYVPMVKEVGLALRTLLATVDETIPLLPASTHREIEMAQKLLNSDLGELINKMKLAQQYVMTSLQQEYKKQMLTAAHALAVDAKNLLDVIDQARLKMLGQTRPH
Sequence of Follistatin (Homo sapiens) (P19883 whole entry, looked up): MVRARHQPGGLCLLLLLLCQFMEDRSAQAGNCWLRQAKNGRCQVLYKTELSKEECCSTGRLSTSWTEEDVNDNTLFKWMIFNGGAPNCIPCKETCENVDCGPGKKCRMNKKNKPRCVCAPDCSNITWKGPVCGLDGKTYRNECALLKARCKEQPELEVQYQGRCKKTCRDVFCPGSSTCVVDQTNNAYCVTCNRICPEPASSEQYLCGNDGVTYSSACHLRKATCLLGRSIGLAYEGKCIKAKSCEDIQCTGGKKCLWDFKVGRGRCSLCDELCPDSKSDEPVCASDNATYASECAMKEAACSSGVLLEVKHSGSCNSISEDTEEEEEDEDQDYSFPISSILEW
Sequence of Concanavalin-A (Canavalia ensiformis) (P02866 whole entry, looked up): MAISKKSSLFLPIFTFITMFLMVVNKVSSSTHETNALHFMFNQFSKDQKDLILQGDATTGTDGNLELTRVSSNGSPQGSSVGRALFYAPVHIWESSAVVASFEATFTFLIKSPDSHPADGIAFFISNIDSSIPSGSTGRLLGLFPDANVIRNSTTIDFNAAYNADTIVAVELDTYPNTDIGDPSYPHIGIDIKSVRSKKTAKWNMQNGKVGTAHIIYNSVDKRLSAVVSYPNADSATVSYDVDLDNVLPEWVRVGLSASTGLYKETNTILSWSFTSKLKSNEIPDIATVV
Sequence of Fibroblast growth factor 2 (Homo sapiens) (P09038 whole entry, looked up): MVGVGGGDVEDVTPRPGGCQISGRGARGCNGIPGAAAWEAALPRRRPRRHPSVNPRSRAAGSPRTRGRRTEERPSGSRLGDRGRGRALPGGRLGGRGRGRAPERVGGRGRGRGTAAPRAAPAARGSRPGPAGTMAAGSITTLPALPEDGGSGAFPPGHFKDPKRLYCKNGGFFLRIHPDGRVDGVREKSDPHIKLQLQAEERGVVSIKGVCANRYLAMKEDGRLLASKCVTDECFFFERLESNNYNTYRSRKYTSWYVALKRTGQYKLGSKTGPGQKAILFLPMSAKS
Sequence of Albumin (Bos taurus) (P02769 whole entry, looked up): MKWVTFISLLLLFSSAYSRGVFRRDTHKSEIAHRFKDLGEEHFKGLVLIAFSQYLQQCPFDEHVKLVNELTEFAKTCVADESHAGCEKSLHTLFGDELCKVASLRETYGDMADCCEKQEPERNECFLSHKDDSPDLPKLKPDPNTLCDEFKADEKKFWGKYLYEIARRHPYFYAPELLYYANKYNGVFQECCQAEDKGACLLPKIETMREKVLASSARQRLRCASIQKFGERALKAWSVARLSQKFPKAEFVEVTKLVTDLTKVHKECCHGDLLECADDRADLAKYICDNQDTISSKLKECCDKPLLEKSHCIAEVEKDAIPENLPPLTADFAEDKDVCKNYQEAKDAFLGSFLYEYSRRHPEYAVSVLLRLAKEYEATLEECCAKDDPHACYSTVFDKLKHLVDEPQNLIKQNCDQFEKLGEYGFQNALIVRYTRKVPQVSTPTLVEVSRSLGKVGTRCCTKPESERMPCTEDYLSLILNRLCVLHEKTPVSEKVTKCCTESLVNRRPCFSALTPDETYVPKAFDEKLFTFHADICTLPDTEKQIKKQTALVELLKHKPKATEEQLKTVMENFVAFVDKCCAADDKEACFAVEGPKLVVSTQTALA

| SMILES | composite z-score (Albumin (Bos taurus)) | composite Z-score [1] | composite z-score [2] | composite z-score [3] | composite z-score [4] | composite z-score [5] | composite z-score [6] | composite z-score (Sam68 (KHDRBS1)) | composite z-score [7] | composite z-score [8] | composite z-score [9] | composite z-score [10] | composite z-score [11] | composite z-score [12] | composite z-score [13] | composite z-score [14] | z-score [15] | composite z-score (Lefty1) | composite z-score [16] | z-score [17] |
| --- | --- | --- | --- | --- | --- | --- | --- | --- | --- | --- | --- | --- | --- | --- | --- | --- | --- | --- | --- | --- |
| C[C@H]1CC[C@H]2C(=O)OC(COc3ccc(C(C)(C)C)cc3)CN2[C@@H]1c1ccc(Br)cc1 (stereo not given in full) | 0.654 | 0.455 (inactive) | -0.165 | -0.189 | 0.267 | 1.42 | 0.2 | 0.961 | 0.186 | 1.02 | 0.148 | 1.15 | 0.29 | 0.819 | 0.312 | 0.118 | 1.28 | 0.334 | 0.264 | -1.37 (inactive) |
| CC(C)(C)N1C(=O)[C@H]2[C@H]3[C@H](O)[C@H](O)CC(=NOC[C@@H](O)COCc4ccco4)[C@@H]3CC[C@H]2C1=O | 0.617 | 0.103 (inactive) | -0.0311 | -0.0984 | -0.129 | 0.0171 | 0.227 | -0.254 | 0.107 | 0.506 | -0.329 | -0.451 | -0.0584 | 0.961 | -0.396 | -0.0677 | -0.521 | -0.211 | 0.915 | -0.124 (inactive) |
| COc1ccc(O[C@H]2C=C[C@@H](c3ccccc3)O[C@@H]2CON=C(C)CCN2CCCc3nc(C)c(C)cc32)cc1 | 0.118 | 0.528 (inactive) | 0.0225 | -0.048 | 0.437 | 0.896 | 0.271 | 1.05 | 0.369 | 0.946 | 1.5 | 0.957 | 0.0143 | 0.328 | 0.651 | 0.529 | 1.16 | 0.408 | 0.584 | 0.715 (inactive) |
| CCOC(=O)CCN1C(=O)[C@H]2[C@H]3[C@H](O)[C@H](O)CC(=O)[C@@H]3CC[C@H]2C1=O | 0.206 | -0.778 (inactive) | -0.0448 | -0.12 | 0.494 | 0.696 | -0.732 | 0.81 | 0.514 | 0.729 | 0.591 | 0.843 | -0.0508 | 0.532 | 0.64 | 1.28 | -0.466 | 1.38 | 0.157 | 0.426 (inactive) |
| Cc1cc(C)c(-c2cc([C@H](C)ON=C[C@@H](C)[C@H](OCc3ccccc3)C(C)C)on2)c(C)c1 | -0.365 | 0.687 (inactive) | -0.061 | -0.185 | -0.206 | -0.244 | -0.637 | -0.686 | -0.11 | -0.412 | -0.781 | -1.04 | 0.0063 | -1.82 | -0.158 | 0.133 | 1.18 | 0.116 | 0.528 | 0.82 (inactive) |
| CCO[C@H](c1cc(OC)cc([N+](=O)[O-])c1OC)[C@H](C)[C@@H](OC)[C@H](C)C=CCC(=O)OC | 0.825 | 0.179 (inactive) | -0.0947 | -0.0907 | 0.725 | 0.0657 | -0.0242 | 0.724 | -0.0602 | 0.666 | -0.406 | 0.257 | 0.115 | 0.949 | 0.0822 | 0.183 | 0.163 | -0.125 | 0.298 | 0.114 (inactive) |
| O=C1C[C@@H](O)[C@@H](O)[C@@H]2[C@@H]3C(=O)N(c4ccc(F)cc4F)C(=O)[C@@H]3CC[C@H]12 | 0.422 | -0.0025 (inactive) | 0.0257 | -0.102 | 0.104 | 0.517 | 0.0172 | 0.495 | 0.571 | 0.44 | 0.387 | 0.503 | 0.0336 | 0.428 | 0.549 | 0.401 | -0.834 | 0.645 | 0.304 | -0.211 (inactive) |
| CC(=O)OC[C@H]1O[C@@H](ON=C(C)CCC(=O)OC[C@H]2O[C@H](C#Cc3ccccc3)C=C[C@@H]2Oc2ccc(C)cc2)[C@H](OC(C)=O)[C@@H](OC(C)=O)[C@@H]1OC(C)=O | 0.635 | -0.0164 (inactive) | 0.0493 | -0.0714 | 0.273 | 0.989 | 0.0582 | 1.3 | 0.549 | 0.943 | 0.48 | 0.843 | 0.108 | 0.705 | 0.753 | 1.26 | 1.08 | 0.648 | 0.307 | -0.305 (inactive) |
